Test results as given in the supplement of paper PMC10849652.
About 7,900 targets were measured; listed, in parts, are those with a hit and a random draw of the rest. About 0.6% of all pairs of compound and target were hits.

These targets were tested with C1=CC=C(C=C1)C2=NC(=C(N2)C3=CC=NC=C3)C4=CC(=C(C=C4)Cl)O (assay: log2 fold change, soluble protein after heating vs DMSO (PISA); higher = thermal stabilisation; K562 cells, 10 uM, 30 min; active = over 0.2 and 3.5 SD of the protein, either way, in both replicates (recomputed)).
Summary of the method: (§1)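 For each measurement, 10 μM compound was applied for 30 min to K562 cells at 2×10^6 cells/mL. Aliquots were heated for 3 min across 48°C-58°C, pooled, and extracted in PBS with 0.5% NP-40 at 4°C; the supernatant after 21,000xg for 90 min was soluble protein. This was quantified by TMTpro 16plex LC-MS/MS with channel sums equalised, and thermal stability was reported relative to control samples from duplicates, on a log2 fold-change scale.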

UniProt Q96KE9, sequence (Q96KE9 whole entry, looked up): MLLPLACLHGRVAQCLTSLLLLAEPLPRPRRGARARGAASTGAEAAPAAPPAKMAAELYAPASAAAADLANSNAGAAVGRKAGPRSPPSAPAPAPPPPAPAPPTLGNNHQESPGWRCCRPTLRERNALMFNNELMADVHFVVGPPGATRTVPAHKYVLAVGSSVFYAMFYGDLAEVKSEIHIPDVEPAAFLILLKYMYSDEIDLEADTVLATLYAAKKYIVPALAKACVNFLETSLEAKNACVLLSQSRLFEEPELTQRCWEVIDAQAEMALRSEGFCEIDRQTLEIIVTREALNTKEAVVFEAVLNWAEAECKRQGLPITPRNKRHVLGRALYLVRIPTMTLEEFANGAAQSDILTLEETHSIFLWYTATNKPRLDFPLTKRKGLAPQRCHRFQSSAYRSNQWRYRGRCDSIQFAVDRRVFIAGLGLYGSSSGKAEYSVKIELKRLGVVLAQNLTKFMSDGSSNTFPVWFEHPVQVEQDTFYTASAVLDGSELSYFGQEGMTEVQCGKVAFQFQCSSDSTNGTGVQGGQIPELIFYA
UniProt Q9NSY1, sequence (Q9NSY1 whole entry, looked up): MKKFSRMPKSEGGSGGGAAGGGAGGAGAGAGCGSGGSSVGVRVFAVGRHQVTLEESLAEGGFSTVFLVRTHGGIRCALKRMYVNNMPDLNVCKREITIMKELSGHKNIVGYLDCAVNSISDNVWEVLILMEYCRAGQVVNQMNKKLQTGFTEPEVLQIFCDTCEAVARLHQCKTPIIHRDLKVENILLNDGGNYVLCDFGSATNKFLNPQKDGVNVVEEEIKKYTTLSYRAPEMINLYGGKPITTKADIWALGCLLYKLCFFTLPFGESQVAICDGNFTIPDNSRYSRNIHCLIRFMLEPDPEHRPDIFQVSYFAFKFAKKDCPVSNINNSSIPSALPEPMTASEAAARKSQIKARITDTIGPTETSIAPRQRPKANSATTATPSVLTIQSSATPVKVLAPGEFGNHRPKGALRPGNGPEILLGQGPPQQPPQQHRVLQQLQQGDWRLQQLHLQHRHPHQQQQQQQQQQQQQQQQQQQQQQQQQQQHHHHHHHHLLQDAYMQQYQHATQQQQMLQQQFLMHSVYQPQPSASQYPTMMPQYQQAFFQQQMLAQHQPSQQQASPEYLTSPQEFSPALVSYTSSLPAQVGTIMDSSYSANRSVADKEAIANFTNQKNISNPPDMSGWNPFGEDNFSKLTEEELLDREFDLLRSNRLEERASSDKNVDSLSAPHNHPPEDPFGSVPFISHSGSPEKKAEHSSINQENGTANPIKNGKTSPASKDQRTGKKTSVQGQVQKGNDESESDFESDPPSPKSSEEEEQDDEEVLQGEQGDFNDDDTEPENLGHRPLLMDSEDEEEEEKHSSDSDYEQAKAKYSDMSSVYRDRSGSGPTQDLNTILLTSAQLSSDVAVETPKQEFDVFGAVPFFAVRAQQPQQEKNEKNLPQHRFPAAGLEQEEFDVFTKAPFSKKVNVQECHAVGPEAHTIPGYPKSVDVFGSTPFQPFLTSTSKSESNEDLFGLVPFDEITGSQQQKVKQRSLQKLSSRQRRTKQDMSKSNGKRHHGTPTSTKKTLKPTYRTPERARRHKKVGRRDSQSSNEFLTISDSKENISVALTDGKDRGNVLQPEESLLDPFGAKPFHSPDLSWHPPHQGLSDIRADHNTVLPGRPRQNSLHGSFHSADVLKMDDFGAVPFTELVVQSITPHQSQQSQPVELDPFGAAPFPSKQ
UniProt Q9NP58, sequence (Q9NP58 whole entry, looked up): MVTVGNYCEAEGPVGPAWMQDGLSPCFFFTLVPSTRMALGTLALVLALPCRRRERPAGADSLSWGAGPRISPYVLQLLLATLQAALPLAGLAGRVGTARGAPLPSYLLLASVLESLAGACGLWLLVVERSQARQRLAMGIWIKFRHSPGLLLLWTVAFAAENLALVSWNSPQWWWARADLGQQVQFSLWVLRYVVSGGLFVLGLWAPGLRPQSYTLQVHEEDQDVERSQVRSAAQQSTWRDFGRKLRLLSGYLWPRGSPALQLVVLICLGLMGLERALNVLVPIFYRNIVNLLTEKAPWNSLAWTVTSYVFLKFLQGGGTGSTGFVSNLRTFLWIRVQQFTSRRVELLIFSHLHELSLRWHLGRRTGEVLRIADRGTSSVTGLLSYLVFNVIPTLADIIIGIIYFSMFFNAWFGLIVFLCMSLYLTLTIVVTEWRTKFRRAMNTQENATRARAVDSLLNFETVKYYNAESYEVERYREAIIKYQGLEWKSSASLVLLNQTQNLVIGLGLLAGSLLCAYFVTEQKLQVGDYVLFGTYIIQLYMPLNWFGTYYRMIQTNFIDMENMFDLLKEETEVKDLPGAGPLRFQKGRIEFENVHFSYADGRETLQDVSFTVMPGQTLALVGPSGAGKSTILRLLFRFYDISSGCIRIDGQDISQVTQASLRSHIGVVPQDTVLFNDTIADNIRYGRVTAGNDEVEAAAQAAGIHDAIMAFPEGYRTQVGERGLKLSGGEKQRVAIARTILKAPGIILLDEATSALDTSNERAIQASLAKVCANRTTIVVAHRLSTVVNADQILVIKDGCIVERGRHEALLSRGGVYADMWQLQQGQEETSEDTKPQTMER
UniProt O43865, sequence (O43865 whole entry, looked up): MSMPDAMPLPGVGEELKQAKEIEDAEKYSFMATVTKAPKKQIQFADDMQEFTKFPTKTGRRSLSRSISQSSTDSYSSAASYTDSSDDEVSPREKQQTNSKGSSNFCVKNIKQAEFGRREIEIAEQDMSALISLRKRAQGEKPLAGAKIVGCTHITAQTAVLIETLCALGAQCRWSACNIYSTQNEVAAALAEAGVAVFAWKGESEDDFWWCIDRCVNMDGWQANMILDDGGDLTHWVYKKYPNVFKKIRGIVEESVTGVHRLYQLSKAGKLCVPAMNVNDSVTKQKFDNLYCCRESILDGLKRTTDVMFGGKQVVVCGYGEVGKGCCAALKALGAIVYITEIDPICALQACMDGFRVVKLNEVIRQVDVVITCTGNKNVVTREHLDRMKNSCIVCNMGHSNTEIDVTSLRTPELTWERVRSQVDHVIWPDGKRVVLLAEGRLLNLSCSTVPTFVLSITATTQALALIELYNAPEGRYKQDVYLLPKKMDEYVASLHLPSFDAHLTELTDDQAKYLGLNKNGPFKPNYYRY
UniProt O00170, sequence (O00170 whole entry, looked up): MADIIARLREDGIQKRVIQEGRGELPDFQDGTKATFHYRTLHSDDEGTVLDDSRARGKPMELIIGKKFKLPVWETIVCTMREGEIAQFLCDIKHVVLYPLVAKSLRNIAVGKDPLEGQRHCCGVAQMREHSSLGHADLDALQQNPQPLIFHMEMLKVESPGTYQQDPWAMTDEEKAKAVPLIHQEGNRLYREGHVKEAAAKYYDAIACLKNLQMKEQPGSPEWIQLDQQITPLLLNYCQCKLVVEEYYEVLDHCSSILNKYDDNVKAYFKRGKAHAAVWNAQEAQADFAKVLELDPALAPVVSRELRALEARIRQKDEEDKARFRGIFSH
UniProt Q8NBU5, sequence (Q8NBU5 whole entry, looked up): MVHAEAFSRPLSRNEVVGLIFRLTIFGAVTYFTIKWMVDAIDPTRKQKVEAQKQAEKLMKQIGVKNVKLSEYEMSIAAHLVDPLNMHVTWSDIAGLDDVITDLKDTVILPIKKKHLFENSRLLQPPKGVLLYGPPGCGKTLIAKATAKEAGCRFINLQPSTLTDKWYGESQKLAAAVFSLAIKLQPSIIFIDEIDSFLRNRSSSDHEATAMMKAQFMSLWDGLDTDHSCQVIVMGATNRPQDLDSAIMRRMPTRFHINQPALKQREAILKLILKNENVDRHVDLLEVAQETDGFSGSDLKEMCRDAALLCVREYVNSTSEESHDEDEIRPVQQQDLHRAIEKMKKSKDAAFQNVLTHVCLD
UniProt Q9P287, sequence (Q9P287 whole entry, looked up): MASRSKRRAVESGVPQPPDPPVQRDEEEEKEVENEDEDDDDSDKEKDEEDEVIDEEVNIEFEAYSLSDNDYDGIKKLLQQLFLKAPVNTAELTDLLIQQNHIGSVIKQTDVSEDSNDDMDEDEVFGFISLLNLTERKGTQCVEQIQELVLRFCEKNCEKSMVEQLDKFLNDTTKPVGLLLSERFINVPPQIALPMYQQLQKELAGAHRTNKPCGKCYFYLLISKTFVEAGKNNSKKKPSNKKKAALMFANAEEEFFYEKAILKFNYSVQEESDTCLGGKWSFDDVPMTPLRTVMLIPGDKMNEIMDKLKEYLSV
UniProt Q5T9A4, sequence (Q5T9A4 whole entry, looked up): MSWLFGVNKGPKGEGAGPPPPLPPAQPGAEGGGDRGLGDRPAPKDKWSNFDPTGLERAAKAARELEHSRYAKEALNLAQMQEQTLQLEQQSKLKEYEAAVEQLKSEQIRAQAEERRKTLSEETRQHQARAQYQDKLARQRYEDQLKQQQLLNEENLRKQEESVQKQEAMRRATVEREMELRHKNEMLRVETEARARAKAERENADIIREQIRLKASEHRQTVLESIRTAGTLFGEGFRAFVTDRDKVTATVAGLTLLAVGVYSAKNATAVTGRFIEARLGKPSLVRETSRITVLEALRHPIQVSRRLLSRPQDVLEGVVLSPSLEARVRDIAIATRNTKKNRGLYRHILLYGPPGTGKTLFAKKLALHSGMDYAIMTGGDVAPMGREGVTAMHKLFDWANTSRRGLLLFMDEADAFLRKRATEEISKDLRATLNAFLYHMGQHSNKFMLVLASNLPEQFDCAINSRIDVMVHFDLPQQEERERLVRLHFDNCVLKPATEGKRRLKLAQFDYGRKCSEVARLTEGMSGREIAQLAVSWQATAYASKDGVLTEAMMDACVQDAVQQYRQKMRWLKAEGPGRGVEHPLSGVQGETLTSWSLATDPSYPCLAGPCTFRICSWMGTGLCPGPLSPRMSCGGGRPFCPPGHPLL
UniProt Q9Y6H3, sequence (Q9Y6H3 whole entry, looked up): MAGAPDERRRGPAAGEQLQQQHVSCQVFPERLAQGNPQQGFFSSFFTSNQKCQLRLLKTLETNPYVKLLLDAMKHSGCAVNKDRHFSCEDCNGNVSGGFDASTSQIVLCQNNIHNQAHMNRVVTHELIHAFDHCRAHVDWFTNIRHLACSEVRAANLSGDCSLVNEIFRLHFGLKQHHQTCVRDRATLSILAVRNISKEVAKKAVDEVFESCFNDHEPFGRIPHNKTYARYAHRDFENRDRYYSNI

log2 fold change, inactive:
AARSD1 isoform 3 (UniProt Q9BTE6) -0.015
ALDH6A1 (UniProt Q02252) 0.038
ATP6V1H (UniProt Q9UI12) -0.131
ALG5 (UniProt Q9Y673) 0.009
ARHGAP1 (UniProt Q07960) 0.021
BMP2K (UniProt Q9NSY1) -0.012
AHCYL1 (UniProt O43865) 0.09
ANKZF1 (UniProt Q9H8Y5) -0.035
AIP (UniProt O00170) -0.01
ATP23 (UniProt Q9Y6H3) 0.009
BRD4 (UniProt O60885) 0.213
BCCIP (UniProt Q9P287) 0.013
BTBD6 (UniProt Q96KE9) 0.3
ABCB6 (UniProt Q9NP58) 0.087
ATAD3B (UniProt Q5T9A4) -0.06
BCL9L (UniProt Q86UU0) -0.128
AP2A2 isoform 2 (UniProt O94973) 0.072
ADK (UniProt P55263) 0.035
AKR1C2 (UniProt P52895) 0.292
BCLAF1 (UniProt Q9NYF8) 0.143
ACO2 (UniProt Q99798) 0.036
ALDH2 (UniProt P05091) -0.019
ATF7 isoform 6 (UniProt P17544) 0.08
AMD1 (UniProt P17707) 0.127
ARFIP1 (UniProt P53367) -0.126
AKT1 (UniProt P31749) 0.117
ABCA4 (UniProt P78363) 0.042
BLOC1S3 (UniProt Q6QNY0) 0.031
ARL2BP (UniProt Q9Y2Y0) 0.037
AGPS (UniProt O00116) 0.175
AMFR (UniProt Q9UKV5) 0.026
AGPAT1 (UniProt Q99943) -0.015
BOP1 (UniProt Q14137) -0.153
AKAP8L (UniProt Q9ULX6) -0.054
ATP2A3 isoform 2 (UniProt Q93084) -0.003
ATAD1 (UniProt Q8NBU5) 0.059

The targets below were run with C1=CC=C2C(=C1)C3=NNC4=CC=CC(=C43)C2=O in the same assay as above.
Summary of the method: as §1

log2 fold change, active:
BMP2K (UniProt Q9NSY1) 0.388

log2 fold change, inactive:
AARSD1 isoform 3 (UniProt Q9BTE6) 0.053
ALDH6A1 (UniProt Q02252) -0.038
ATP6V1H (UniProt Q9UI12) 0.024
ALG5 (UniProt Q9Y673) 0.048
ARHGAP1 (UniProt Q07960) -0.011
AHCYL1 (UniProt O43865) 0.118
ANKZF1 (UniProt Q9H8Y5) -0.039
AIP (UniProt O00170) 0.011
ATP23 (UniProt Q9Y6H3) 0.033
BRD4 (UniProt O60885) -0.002
BCCIP (UniProt Q9P287) 0.035
BTBD6 (UniProt Q96KE9) 0.081
ABCB6 (UniProt Q9NP58) -0.056
ATAD3B (UniProt Q5T9A4) 0.066
BCL9L (UniProt Q86UU0) 0.07
AP2A2 isoform 2 (UniProt O94973) -0.118
ADK (UniProt P55263) 0.042
AKR1C2 (UniProt P52895) -0.038
BCLAF1 (UniProt Q9NYF8) -0.063
ACO2 (UniProt Q99798) 0.009
ALDH2 (UniProt P05091) 0.097
ATF7 isoform 6 (UniProt P17544) 0.085
AMD1 (UniProt P17707) 0.035
ARFIP1 (UniProt P53367) -0.013
AKT1 (UniProt P31749) 0.059
ABCA4 (UniProt P78363) 0.044
BLOC1S3 (UniProt Q6QNY0) -0.052
ARL2BP (UniProt Q9Y2Y0) -0.047
AGPS (UniProt O00116) 0.043
AMFR (UniProt Q9UKV5) -0.062
AGPAT1 (UniProt Q99943) -0.001
BOP1 (UniProt Q14137) -0.014
AKAP8L (UniProt Q9ULX6) -0.027
ATP2A3 isoform 2 (UniProt Q93084) -0.04
ATAD1 (UniProt Q8NBU5) 0.123
